# Shown is part of a subset that was picked to be rich in hits.
# Pf Dd2 inh = Plasmodium falciparum Dd2 growth inhibition; P. falciparum Dd2 growth, SYBR Green, 72 h; Potency, µM (top dose mostly 28.9 µM), inactives show at the highest dose activity, negative = inhibition, usual class: inhibitors; 120,000 compounds, 4.3% hits; active = well fitted inhibition curve with a large enough effect;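 note: plate controls were DMSO vehicle for no effect and reference drug for full effect; nearly all actives have a fitted effect of over 65% in size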
#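 Readout: SYBR Green fluorescence, 485 nm excitation, 535 nm emission, after ~16 h lysis at 37C. Before that, Dd2-infected red cells (2.5% hematocrit) grew 72 h with compound, 29 uM top final concentration.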
# * marks the source's active call; other numbers are inactive results; i = inactive; [ ] = remark or other dose. Potency is the fitted concentration of half-maximal effect.
SMILES,Pf Dd2 inh
O=C(Cn1c(=O)c2c(n1Cc1ccccc1)CN(Cc1ccccc1)CC2)Nc1cccc(F)c1,-9%
Cn1c(SCC(=O)N2CCCc3ccccc32)ncc(C(=O)Nc2ccc(Cl)cc2)c1=O,44%
CC(C)NC(=O)c1nc(-c2cccnc2)c2cnccn12,i
COc1ccc(C(=O)N2CCC3(CC2)CCN(Cc2cccs2)c2ccccc2O3)cc1,-19%
CC(=O)N1CCN(C[C@@H]2C=C(C)[C@H](Cc3nnc(-c4ccncc4)o3)C[C@H]2C(C)C)CC1,11µM*
CC(=O)Nc1ccc(C2(C(=O)O)CCCCC2)cc1,3%
O=C(c1cnco1)N(CC1CCN(Cc2ccccc2F)CC1)CC1CCCO1 (centres undefined),-14%
COc1ccc(Br)cc1CNC(=O)c1ccc2nc(C(C)C)oc2c1,10%
Cc1nn(-c2ccc(C(F)(F)F)cc2)c(C)c1[C@@H]1C=C[C@@H](NC(=O)CC(C)(C)CC(=O)O)C1,i
COc1ccc(NC(=O)c2oc3c(c2C)-c2nn(Cc4c(F)cccc4Cl)cc2CC3)c(OC)c1,i
COCCN1C(=O)c2ccccc2C(C(=O)NCCCc2ccccc2)C12CCCC2 (centres undefined),11µM*
COc1ccc(NC(=O)Cn2cc(C(=O)C3CC3)c3ccccc32)cc1,0%
O=C(NCc1cccs1)C1CCc2nc(N3CCN(C(=O)C4CCC4)CC3)sc2C1 (centres undefined),5µM*
CC(C)Oc1ccc(CNC(=O)c2ccccc2NC(=O)c2nsc3ccccc23)cc1,-8%
Cc1ccc(NC(=O)Cn2c(N3CCN(c4ccccc4)CC3)nc(C)cc2=O)c(C)c1,-8%
Cc1ccc(C)c(NC(=O)CN2C(=O)C(C)(C)c3ccccc32)c1,10%
CCOc1ccc(CN2CCC(CO)(Cc3ccccc3Cl)CC2)cc1,-20%
O=C(NC1CCS(=O)(=O)C1)C1CCCCC(=O)N1Cc1ccccc1 (centres undefined),20%
Cc1noc(C)c1CC(=O)NC1CCc2nnc(C)n2CC1 (centres undefined),47%
CCOC(=O)c1c(C)[nH]c(C)c1S(=O)(=O)N1CCCC(C(=O)N2CCN(c3cccc(C)c3C)CC2)C1 (centres undefined),0.56µM*
C[C@@H]1CN(C(=O)c2ccc(Cn3cnnn3)cc2)C[C@@]1(O)C1CCC1,9%
CC(=O)N1CC2(CCN(C3COC3)C2)Cc2ccccc21 (centres undefined),-9%[44.1 µM]
NC(=O)c1ccnc(-c2cc(NCc3ccccn3)nc3[nH]ccc23)c1,-25%
Cc1ccc2nc(C3CCCN(Cc4cccc(-c5cccnc5)c4)C3)[nH]c(=O)c2c1 (centres undefined),6.3µM*
CCOC(=O)c1ccccc1NC(=O)CSc1nnc(CC)n2c1cc1occc12,43%[5.79 µM]
SMILES,Pf Dd2 inh
CCC1Oc2ccc(Cl)cc2N(CC(=O)NCCc2ccc(Cl)cc2)C1=O (centres undefined),3%
O=C(O)CCc1conc1-c1ccccc1F,-9%
COc1ccc(C)cc1NC(=O)CN1C(=O)NC2(CCC(C(C)(C)C)CC2)C1=O (centres undefined),i
COCC1CN(C2CCC2)CC12CCN(C(=O)Cc1ccccc1OC)CC2 (centres undefined),13µM*
COCC(=O)NC[C@H]1O[C@H](Cc2cc(-c3ccc(OC)cc3)on2)CC[C@@H]1O,i
CCCCNC(=O)N1C[C@H]2OC(=O)N(Cc3ccc(OC)c(OC)c3)[C@H]2C1,-6%
Cc1ccc(C(=O)N2CCC3(C2)C(=O)Nc2ccccc23)cc1 (centres undefined),-10%
CC(=O)N1CCC(C(=O)N2CCN3C(=O)CNC(=O)[C@H]3C2)CC1,-21%[44.1 µM]
COc1ccc(N(C(=O)c2ccccc2)S(=O)(=O)c2ccc3c(c2)n(C)c(=O)n3C)cc1,-1%
CCOc1ccc(C(=O)Nc2ccc3nc(SCc4ccccc4)sc3c2)cc1,10%
Cc1ccc(NC(=O)Cn2cccc2-c2nc(-c3ccc(F)cc3)no2)cc1F,-3%
O=C(NCC1Cn2cccc2CN1Cc1ccccc1)c1cncc(Br)c1 (centres undefined),10µM*
CN(Cc1ccc(CN2CCCC(O)(CO)C2)o1)S(C)(=O)=O (centres undefined),26%
Cc1cccc(-c2ccc3c(c2)C(=O)N2CC[C@H](NS(=O)(=O)c4cccs4)[C@H]2C(=O)N3)c1C,10µM*
O=C1N[C@H](CC(=O)N2CCC(c3noc4cc(F)ccc34)CC2)C(=O)Nc2ccccc21,-27%
CC(C)c1noc(-c2cccn3c(CNC(=O)c4c(F)cccc4Cl)nnc23)n1,i
COCCn1ncc(N2CCC(NC(=O)c3ccc(C(C)C)cc3)CC2)cc1=O,-6%
CCOc1ccc(C(=O)N2CCC3(CC2)NC(=O)N(c2ccc(F)cc2)N3)cc1,-9%
CCOc1ccc(NC(=O)CCC(=O)N2CCSc3ccccc32)cc1,-16%
CS(=O)(=O)c1ccc(CN2CCOC[C@H]2c2ncc(-c3ccc(Cl)cc3)[nH]2)cc1,11µM*
COc1ccccc1-c1ccc2c(n1)CN(Cc1csc(C)n1)C(=O)CO2,-9%[44.1 µM]
CCN1c2cc(C(=O)NCc3ccc(OC)cc3)ccc2C(=O)N2CCCCCC21 (centres undefined),i
Cc1ccc(C(=O)N2CCCC3(CCNCC3)CC2)cc1Cl,-14%
COc1cc(SC)ccc1C(=O)N[C@H]1CCN2C(=O)N(c3ccc(F)c(Cl)c3)C(=O)[C@@H]2C1,-20%

# Bioassay records (PubChem)
